In all, about 69,000 compounds went through this assay and about 8,600 (12%) showed an effect of 50% or more. Only a selection was taken, and strong results are over-represented in it overall.

INHIBITION data for 52 molecules are collected here from ChEMBL document CHEMBL4513216, “Probing the Open Global Health Chemical Diversity Library for Multistage-Active Starting Points for Next-Generation Antimalarials” (ACS Infect Dis, 2020).

This assay concerns Plasmodium berghei. The assay can be described thus: Screen against P. berghei liver stage (PbLuc), transformed with Luciferase, at 10uM. The format is functional, HepG2. To be noted: tested at 10 uM.
As for `c1coc(-c2nc(CN3CCCC(Cn4cncn4)C3)cs2)c1` (configuration not stated), the INHIBITION came out at 16.8%. The value for `CC(=O)N1CCN(C(=O)NCc2ccccc2Cn2cncn2)CC1` was -56.4%; that for `COCC(=O)N1CCC2(CC1)CC(N1CCN(C)CC1)CO2` (configuration not stated) was 39.3%; that for `CCN(CC1CC1)C(=O)NCc1nnc2n1CCC2` was 45.3%. In the case of `O=C(C1CCCC1)N1CCCC(c2nc(O)cc(-c3ccncc3)n2)C1` (configuration not stated), the INHIBITION worked out at 18.3%. Next, `CCCC(NC(=O)c1cc(C)ccc1C)c1nnn[nH]1` (configuration not stated): 16.6%; `CCc1nnc2n1CCN(C(=O)CCc1ccc3c(c1)OCO3)C2`: 37.4%; `O=C(c1cccnc1N1CCN(CCO)CC1)N1CCCC1`: 43.6%.

Consider `CN1CC(=O)N(c2cccc(F)c2)CC12CCN(CC1CC1)C2` (configuration not stated), for which the INHIBITION was found to be 19.5%.

With `C/C(NC(=O)c1ccccn1)=C1\C(=O)C[C@@H]2[C@H]1C2(C)C`, the INHIBITION was found to be 9.41%. The value for `COc1ccnc(N(C)Cc2csc(C)n2)n1` was -62.7%; that for `CCC(C(=O)NC)N(c1cccc(C)c1)S(C)(=O)=O` (configuration not stated) was 0.547%. Next, `Cn1ccnc1CN1CCc2c(COCC3CC3)nn(C)c2C1`: 38.5%; `Cc1ccc2c(n1)N(Cc1ccncc1)CCN(S(C)(=O)=O)C2`: 36.9%. As to `CCC(C)(C)NC(=O)c1ncn2c1CN(C)S(=O)(=O)c1ccccc1-2`, the INHIBITION stood at 47.4%. Next, `CN1CCN(c2ccc(F)cc2C(N)=O)CC1`: 58.7%; `Cc1ccc(OCCN(C)C(=O)NC(C)c2nncn2C)cc1` (configuration not stated): 21.5%.

As for `CC(NC(=O)Cc1cccs1)c1nnc2n1CCC2` (configuration not stated), the INHIBITION is given as -12.2%.

Consider `Cc1cc(C)c(CNC(=O)CC2CCCO2)c(=O)[nH]1` (configuration not stated), for which the INHIBITION is given as 14.55%. The value for `CCN(CC)C(=O)Nc1ccc(C(=O)N(C)C)c(C)c1` was 19.7%. Next, `CS(=O)(=O)N1CCc2c(cccc2NC(=O)Nc2ccccn2)C1`: 19.2%; `Cc1ccc2c(n1)N(CCN(C)C)CCN(C(=O)N1CCOCC1)C2`: 18.3%; `Cc1c(C(C)Nc2ncnc3sccc23)cnn1C` (configuration not stated): 55.5%. The value for `CC(NC1CCN(CC(=O)N(C)C)CC1)c1cnn(C(C)C)c1` (configuration not stated) was 19.8%; that for `Cc1nn(C)c(N2CCOCC2)c1CNCc1ccoc1C` was -29.8%. Turning to `O=C(CN(Cc1ccccc1)CC1CCOCC1)Nc1nccs1`, the INHIBITION is recorded as -1.53%. The value for `Cc1ccc(N(C)[C@@H]2CC[C@@H]3CN(C(=O)CC4CCOCC4)C[C@@H]32)nn1` was -16%; that for `Cc1cc(C)n(-c2nc(C(=O)NCCS(=O)(=O)N3CCCCC3)cs2)n1` was 0.696%. Take `CN(C)C(=O)N1CCC(C(=O)NCCNc2ncccc2C#N)CC1`: the INHIBITION turned out to be 68.8%. The value for `COCC(=O)NC[C@]1(O)CN(Cc2ccc3c(c2)OCCO3)C[C@H]1O` was 66.8%.

Regarding `Cc1noc(CN(C)CC2CCCN(CCc3ccc(Cl)cc3)C2)n1` (configuration not stated), the INHIBITION stood at 58.5%.

With `CC(C)(NC(=O)CCc1ccco1)c1ccc2c(c1)OCCO2`, the INHIBITION is 10.6%.

Consider `O=C(C1CCCCN1Cc1nccn1CC(F)(F)F)N1CCCC1` (configuration not stated), for which the INHIBITION came to 58.9%. The value for `COCCN1CCOCC2(CCCN(Cc3ccc(C)o3)C2)C1` (configuration not stated) was 20.2%.

Take `COc1ccc(-c2n[nH]c(C)c2CC(=O)N2CCOCC2)cc1`: the INHIBITION worked out at 51.3%. The value for `CN(Cc1cccs1)S(=O)(=O)c1ccc(C(F)(F)F)nc1` was 35.1%; that for `c1cc(CN2CC[C@H]3CO[C@H](CN4CCOCC4)[C@H]3C2)cs1` was 2.59%. Next, `Oc1nc(N2CCOCC2)nc2c1CCN(Cc1cccc(F)c1)CC2`: 54.5%; `Cc1ccc(C(=O)N2CCCCC2CNC(N)=O)cc1F` (configuration not stated): 44.3%. Next, `Cc1ccc(Cl)cc1-n1nnnc1C1(N2CCCC2)CCCC1`: 33%; `CC(C)C1CCCN1C(=O)Nc1ccc(=O)n(C)c1` (configuration not stated): -22.1%; `CC(C)Nc1cc(-c2c[nH]nc2C2CCN(C(=O)C3CCC3)C2)ccn1` (configuration not stated): 88.45%. Turning to `CCC(CO)N(Cc1ccsc1)Cc1cccc(O)c1` (configuration not stated), the INHIBITION was -60.8%. The value for `Cc1nocc1C(=O)N1CCOC2(COCCN(C(C)C)C2)C1` (configuration not stated) was 20.6%; that for `CC(=O)c1ccc(C(=O)N2C[C@@H](CN3CCCC3)[C@@H](CO)C2)cc1` was 32.5%; that for `CSc1ccc(CN(CCO)C(=O)CCNC(C)=O)cc1` was 18.4%.

As to `CN(C)CCCNC(=O)c1ccc(N(C)S(C)(=O)=O)cc1Cl`, the INHIBITION turned out to be 64.1%.

On to `CNC(=O)[C@@H]1CC[C@@H]2[C@@H](CCN2Cc2cn(C)c3ccccc23)O1`, for which the INHIBITION is -20.1%. Next, `Cc1ccc(CN2CCC3(CC2)C(=O)N(C)c2ccccc23)s1`: 31.8%; `CC(C)(C)c1noc(-c2ccnc(-n3cnc(C(=O)O)c3)c2)n1`: -6.73%; `CC(=O)N1CCC(c2nc3ccc(C)cn3n2)CC1`: 1.7%. Regarding `O=C(CCc1ccsc1)NS(=O)(=O)Cc1ccon1`, the INHIBITION is 55.4%.
